Screening results (PubChem)
Sampled rows, rich in hits. Any-hit rate of the full collection: about 27%.
CYP2C9 activ = increases human cytochrome P450 2C9 activity; activation factor at 5 µM; actives 1.4% (n = 96,000); recombinant CYP2C9, luciferin-H conversion, luminescence; stronger effect = higher value; factor 1 = untreated enzyme, 0 = blocked;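 active = activation factor of 2 or more for CYP2C9 at a 5 µM dose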;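 also: 0 = sulfaphenazole-blocked wells and 1 = vehicle-only wells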
CYP2C19 activ = increases human CYP2C19 enzyme activity; recombinant CYP2C19, luciferin-H EGE luminescence; stronger effect = higher value; 0 = fully inhibited enzyme, 1 = untreated enzyme; activation factor at 5 µM; 96,000 tested, under 10 active; P33261;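 active = activation factor of at least 2 at 5 µM in the primary screen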;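 also: 0 = wells with 2.5 mM tranylcypromine and 1 = vehicle-only wells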
sEH activator = increases human soluble epoxide hydrolase activity | P34913 | purified human sEH enzymatic activity, activator screen | activation, % at 2 µM | actives 0.04% (n = 91,000) | AID 717; in the data active = activation above about 37%
Target sequence (P34913 whole entry, looked up): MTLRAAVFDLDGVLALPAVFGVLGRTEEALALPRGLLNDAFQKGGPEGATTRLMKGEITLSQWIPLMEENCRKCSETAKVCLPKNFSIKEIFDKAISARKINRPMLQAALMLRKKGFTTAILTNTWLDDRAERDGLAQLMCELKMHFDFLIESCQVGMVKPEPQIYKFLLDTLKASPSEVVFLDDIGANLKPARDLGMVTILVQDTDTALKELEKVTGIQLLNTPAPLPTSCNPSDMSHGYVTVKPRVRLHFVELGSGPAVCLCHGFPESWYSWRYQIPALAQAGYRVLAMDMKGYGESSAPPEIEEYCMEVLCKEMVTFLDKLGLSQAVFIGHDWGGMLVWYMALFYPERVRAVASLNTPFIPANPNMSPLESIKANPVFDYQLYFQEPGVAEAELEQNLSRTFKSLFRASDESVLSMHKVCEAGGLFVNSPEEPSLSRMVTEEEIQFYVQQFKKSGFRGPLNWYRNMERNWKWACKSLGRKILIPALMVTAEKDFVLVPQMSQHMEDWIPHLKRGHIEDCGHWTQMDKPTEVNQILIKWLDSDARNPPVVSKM
CYP2C9 inhib = inhibitors of human CYP2C9; P11712; CYP2C9 Supersomes, luciferin-H conversion, luminescence; inhibition, % at 5 µM; actives 20% (n = 96,000);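 active = blocking of liver enzyme CYP2C9 beyond about 50% at 5 µM, limit read from the data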
sEH inh = inhibitors of human soluble epoxide hydrolase. actives 0.34% (n = 91,000). recombinant human sEH enzymatic activity assay. AID 707. inhibition, % at 2 µM; in the data active = inhibition above about 80%
CYP2C19 inh = inhibitors of human CYP2C19. CYP2C19 Supersomes, luciferin-H EGE luminescence, 30 min. inhibition, % at 5 µM. actives 21% (n = 96,000);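 active = CYP2C19 inhibition above a set limit at 5 µM in the primary screen, cut at about 50% in these data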;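 also: plate controls were negative control wells for no effect and 2.5 mM tranylcypromine positive control for full effect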
* = called active by the depositor; · = no result shown.

SMILES | CYP2C9 activ | CYP2C19 activ | sEH activator | CYP2C9 inhib | sEH inh | CYP2C19 inh
N#Cc1ccccc1Cn1cc(C(=O)c2cccs2)c2ccccc21 | 0.1 | 0.5 | -7 | 89* | 10 | 54*
COc1cccc(-n2c(O)c(C=NCCN3CCOCC3)c(=O)[nH]c2=O)c1 | 1.2 | 1.1 | 2 | -20 | -3 | -11
CCCCn1c(=O)c(C(=O)NCc2ccncc2)c(O)c2ccccc21 | 0 | 0.1 | -10 | 100* | 8 | 92*
CCN(CC)CCCN=C(C)c1c(O)n(C2CCCCC2)c(=O)[nH]c1=O | 0.9 | 0.5 | -6 | 15 | 8 | 50
Oc1cccc(/C=N/NP(=S)(c2ccccc2)c2ccccc2)c1 | 0 | 0.1 | -4 | 99* | 5 | 94*
Cc1nc2ccccc2n1C1CCN(Cc2nnnn2CCc2ccccc2)CC1 | 0.6 | 0.7 | 4 | 44 | -3 | 31
CCCCn1c(O)c(C=NC2CCCCC2N)c(=O)[nH]c1=O (stereo not given) | 1.3 | 1.2 | -6 | -25 | 6 | -16
COc1cc(Br)cc(CN2CCN(C)CC2)c1O | 1.1 | 1 | -8 | -7 | 9 | 2
c1ccc2c(NC3=NCCS3)cccc2c1 | 0.8 | 0.6 | -8 | 20 | 12 | 44
CCCCN1C(=O)NC(=O)C2(Cc3c(nc4ccccn4c3=O)N3CCc4ccccc4C32)C1=O (stereo not given) | 0.7 | 0.8 | -3 | 28 | 1 | 25
CCN(CC)CCOC(=O)c1ccc(N=Cc2c(O)[nH]c(=O)[nH]c2=O)cc1 | 1.1 | 1.1 | -1 | -12 | 2 | -14
Cc1nc2cc(C(F)(F)F)ccc2n1C1CCN(Cc2nnnn2Cc2ccc3c(c2)OCO3)CC1 | 0.1 | 0.4 | -2 | 92* | 0 | 57*
CC(=O)c1cccc(OCC(O)CN2CC=C(c3ccccc3)CC2)c1 (stereo not given) | 0.5 | 0.4 | -6 | 51* | 5 | 55*
CC(=NCCCN1CCCCC1)c1c(O)n(Cc2ccccc2)c(=O)[nH]c1=O | 0.4 | 0.6 | -3 | 59* | 1 | 41
O=P(O)(O)Cc1ccccc1OP(=O)(c1ccccc1)c1ccccc1 | 0.9 | 1 | 6 | 11 | -6 | 0
COc1ccccc1N1CCN(Cc2cc(C)c(C)cc2O)CC1 | 2.1* | 0.2 | -30 | -110 | 31 | 79*
c1ccc(CCn2nnnc2CN2CCC(n3nnc4ccccc43)CC2)cc1 | 0.3 | 0.3 | · | 68* | · | 69*
CC1OC(NCCc2ccccc2)C(O)C(O)C1O (stereo not given) | · | · | 11 | · | -8 | ·
CCOC(=O)c1c(N)n(CCCOC(=O)c2ccco2)c2nc3ccccc3nc12 | 0.1 | 0.3 | 13 | 86* | -11 | 66*
CN(C)C(=O)Oc1ccc(Cl)c2ccccc12 | 2.1* | 0.3 | -7 | -106 | 8 | 73*
Cc1ccc(S(=O)(=O)CC(C)(O)C(=O)Nc2cccc(C(F)(F)F)c2)cc1 (stereo not given) | 0.8 | 0.5 | 0 | 17 | 2 | 48
CN(C)CC1CSCCC1(O)c1ccccc1 (stereo not given) | · | · | -4 | · | 3 | ·
CCC(C)(C)n1nnnc1C(c1cccs1)N1CC=C(c2ccc(F)cc2)CC1 (stereo not given) | 0.2 | 0.4 | 2 | 79* | -3 | 56*
Cc1ccc(Cl)cc1N1CCN(CCN)CC1 | 0.7 | 0.4 | -14 | 35 | 16 | 59*
Cc1nn(-c2ccccc2)c(Cl)c1C1C(C#N)=C(N)Oc2c1c(=O)oc1ccccc21 (stereo not given) | 0 | 0.6 | 14 | 99* | -14 | 45
SMILES | CYP2C9 activ | CYP2C19 activ | sEH activator | CYP2C9 inhib | sEH inh | CYP2C19 inh
CC(=O)C1(c2ccccc2)CCNCC1 | 0.9 | 1 | -17 | 5 | 16 | 1
CC(O)(CS(=O)(=O)c1ccccc1)C(=O)Nc1cccc(C(F)(F)F)c1 (stereo not given) | 1 | 0.3 | 3 | 5 | -1 | 69*
O=C1NCN(c2ccccc2)C12CCNCC2 | 1.1 | 0.1 | 14 | -6 | -14 | 89*
COc1ccccc1CC1/C(=N/O)C2CCN1CC2 (stereo not given) | 0.9 | 0.8 | -1 | 9 | -1 | 18
CC1(C)CC(=O)C(C2(O)C(=O)NC(=O)NC2=O)=C(O)C1 | 0.9 | 0.9 | · | 8 | · | 6
O=P1(Nc2ccc(F)cc2)COc2ccccc2OC1 | 1.1 | 0.4 | · | -11 | · | 64*
COc1ccc(CCNC(C)CCc2ccc(OC)cc2)cc1 (stereo not given) | 1 | 0.4 | 6 | -2 | -9 | 55*
CC(c1ccccc1)n1cncc1C(=O)O (stereo not given) | · | · | -2 | · | 7 | ·
Cc1ccc2nc3c(cc2c1)CC1(C(=O)N(C)C(=O)N(C)C1=O)C1CCCCN31 (stereo not given) | 0.5 | 0.4 | 5 | 50* | -7 | 64*
Nc1ccc(S(=O)(=O)N2CCCCC2c2cccnc2)cc1 (stereo not given) | 1 | 0.7 | -4 | 0 | 3 | 31
O=C(CN1C(=O)CN=C(c2ccccc2)c2ccccc21)NCc1ccco1 | 1.1 | 0.9 | 8 | -7 | -4 | 12
Cc1ccc2c(c1)CC1(CN2C)C(=O)NC(=O)N(C(C)C)C1=O (stereo not given) | 0.7 | 0.2 | -3 | 30 | 6 | 82*
CN(C)CC1CSCCC1(O)c1cccc(Cl)c1 (stereo not given) | · | · | 4 | · | -1 | ·
CCC(=NCc1ccc(F)cc1)c1c(O)n(C)c(=O)n(C)c1=O | 0.3 | 0.2 | 0 | 67* | -1 | 84*
O=C1NC(=O)C(CCc2ccccn2)(Cc2ccc3c(c2)OCO3)C(=O)N1CCc1ccccc1 (stereo not given) | 0.7 | 0.4 | -5 | 31 | 7 | 55*
Nc1ccccc1N=Cc1c(O)n(CCC2=CCCCC2)c(=O)[nH]c1=O | 0.7 | 0.8 | -15 | 32 | 15 | 20
O=c1[nH]c(=O)n(CCc2ccc(F)cc2)c(O)c1C=NCCCn1ccnc1 | 0.3 | 0.5 | · | 68* | · | 47
CCCCCCn1c(=O)c(C(=O)Nc2ccncc2)c(O)c2ccccc21 | 0.6 | 0.8 | · | 42 | · | 22
CN1/C(=C\C=C\C2=[N+](C)c3ccc4ccccc4c3C2(C)C)C(C)(C)c2ccccc21 | 0.4 | 0.3 | 8 | 56* | -9 | 67*
Nc1c(C(=O)OCC2CCCO2)c2nc3ccccc3nc2n1Cc1cccs1 (stereo not given) | 0.4 | 0.6 | 19 | 57* | -21 | 41
O=C(c1ccccc1)c1cn(CC(=O)N2CCCc3ccccc32)c2ccccc12 | 0.3 | 0.6 | -2 | 74* | -1 | 42
Cc1ccc(-n2c(O)c(C=NC3CCCCC3N)c(=O)[nH]c2=O)cc1C (stereo not given) | 1 | 1 | 5 | 2 | -6 | -3
COc1ccc(C2NCc3ccc4c(c3-n3cccc32)OCO4)cc1O (stereo not given) | 1.1 | 0.3 | -8 | -6 | 11 | 68*
CSc1ccc(CNC2CN3CCC2CC3)cc1 (stereo not given) | 1 | 1 | · | -2 | · | 0
CCOc1ccccc1-n1c(O)c(C=NCCCN(CC)CC)c(=O)[nH]c1=O | 1 | 1 | 9 | -2 | -11 | 0
